# Source: the supplement of paper PMC11732987, “Enantioselective OTUD7B fragment discovery through chemoproteomics screening and high-throughput optimisation” (Communications Chemistry, 2025)
# Unmarked numbers belong to inactive results.
# How the values were obtained:
# Test in all cases: log2 ratio of Biotin-Ahx-Ub-VS probe labelling (fragment/DMSO); higher = less target engagement (more negative = stronger competition), active = hit call of the paper (q ≤ 0.05, log2 ratio ≤ -1)
# Conditions in all cases: compound concentration: 200 uM; treatment time: 3 h
# ALG13 = molecular target: T1, ALG13 (UniProt Q9NP73)
# T1 sequence (whole entry): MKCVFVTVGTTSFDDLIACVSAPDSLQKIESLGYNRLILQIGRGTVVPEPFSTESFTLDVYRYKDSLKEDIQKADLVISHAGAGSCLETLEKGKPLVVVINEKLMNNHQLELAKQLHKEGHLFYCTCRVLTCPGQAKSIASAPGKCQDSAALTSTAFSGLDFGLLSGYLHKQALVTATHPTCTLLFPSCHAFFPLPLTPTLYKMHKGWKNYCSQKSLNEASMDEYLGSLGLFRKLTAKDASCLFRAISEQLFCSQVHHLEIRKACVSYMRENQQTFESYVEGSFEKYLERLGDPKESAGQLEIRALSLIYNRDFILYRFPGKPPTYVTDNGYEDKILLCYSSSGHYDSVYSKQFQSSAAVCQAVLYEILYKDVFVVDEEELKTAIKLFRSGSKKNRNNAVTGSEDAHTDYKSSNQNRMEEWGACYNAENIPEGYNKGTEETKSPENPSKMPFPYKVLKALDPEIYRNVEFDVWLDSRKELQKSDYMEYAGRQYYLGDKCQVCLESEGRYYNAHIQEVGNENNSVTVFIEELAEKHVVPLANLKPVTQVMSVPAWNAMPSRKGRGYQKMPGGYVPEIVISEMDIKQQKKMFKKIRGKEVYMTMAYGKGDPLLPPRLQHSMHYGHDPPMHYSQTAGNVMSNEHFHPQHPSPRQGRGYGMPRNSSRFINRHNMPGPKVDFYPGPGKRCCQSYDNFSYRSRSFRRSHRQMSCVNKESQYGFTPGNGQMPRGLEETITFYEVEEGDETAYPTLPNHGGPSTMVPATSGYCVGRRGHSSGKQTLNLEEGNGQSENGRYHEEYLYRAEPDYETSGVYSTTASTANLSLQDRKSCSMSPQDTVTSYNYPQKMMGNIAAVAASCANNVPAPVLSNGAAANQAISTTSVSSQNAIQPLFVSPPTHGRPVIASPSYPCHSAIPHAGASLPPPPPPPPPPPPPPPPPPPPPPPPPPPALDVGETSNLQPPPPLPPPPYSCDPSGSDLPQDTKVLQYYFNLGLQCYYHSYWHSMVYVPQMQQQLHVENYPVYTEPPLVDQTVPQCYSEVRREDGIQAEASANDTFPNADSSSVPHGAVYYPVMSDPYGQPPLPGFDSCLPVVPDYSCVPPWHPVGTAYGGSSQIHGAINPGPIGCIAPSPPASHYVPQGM
# Outline: (§1)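 Triplicate samples of HEK293T lysate, 495 µg each, received fragment at 200 µM or vehicle for 3 h, followed by Biotin-Ahx-Ub-VS (0.5 µM final) for 1 h. After NeutrAvidin enrichment of labelled DUBs and LysC/trypsin digestion, peptides were run by diaPASEF LC-MS/MS. The values are average log2 fragment/vehicle ratios from global-median-normalised Spectronaut label-free quantities, tested by unpaired t-test on proteins having ≥2 unique peptides.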
# ATXN3 = ATXN3 (UniProt P54252)
# Outline: as §1
# BAP1 = molecular target: T2, BAP1 (UniProt Q92560)
# T2 sequence (whole entry): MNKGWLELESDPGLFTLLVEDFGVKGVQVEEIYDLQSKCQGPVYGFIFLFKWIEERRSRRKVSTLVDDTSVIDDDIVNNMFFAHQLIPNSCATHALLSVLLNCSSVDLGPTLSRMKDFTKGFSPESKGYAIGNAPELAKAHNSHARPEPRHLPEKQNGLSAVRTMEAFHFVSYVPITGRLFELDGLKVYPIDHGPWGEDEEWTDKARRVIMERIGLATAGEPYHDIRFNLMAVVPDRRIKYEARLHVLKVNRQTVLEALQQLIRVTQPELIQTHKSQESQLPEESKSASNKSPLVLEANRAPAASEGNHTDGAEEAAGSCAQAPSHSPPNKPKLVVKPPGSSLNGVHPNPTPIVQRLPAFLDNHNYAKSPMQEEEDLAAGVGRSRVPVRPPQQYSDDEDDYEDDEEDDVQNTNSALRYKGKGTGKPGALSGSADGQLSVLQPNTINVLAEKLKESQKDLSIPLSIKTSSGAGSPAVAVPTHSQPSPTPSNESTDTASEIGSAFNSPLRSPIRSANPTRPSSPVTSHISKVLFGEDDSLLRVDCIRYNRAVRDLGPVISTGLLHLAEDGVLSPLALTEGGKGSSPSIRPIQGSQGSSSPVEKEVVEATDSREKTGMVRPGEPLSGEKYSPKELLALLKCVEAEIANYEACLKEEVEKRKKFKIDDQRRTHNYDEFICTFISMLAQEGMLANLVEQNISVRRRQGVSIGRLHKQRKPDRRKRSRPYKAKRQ
# Outline: as §1
# EIF3F = EIF3F (UniProt O00303)
# Outline: as §1
# EIF3H = EIF3H (UniProt O15372)
# Outline: as §1
# FAM105A = molecular target: T3, FAM105A (UniProt Q9NUU6)
# T3 sequence (whole entry): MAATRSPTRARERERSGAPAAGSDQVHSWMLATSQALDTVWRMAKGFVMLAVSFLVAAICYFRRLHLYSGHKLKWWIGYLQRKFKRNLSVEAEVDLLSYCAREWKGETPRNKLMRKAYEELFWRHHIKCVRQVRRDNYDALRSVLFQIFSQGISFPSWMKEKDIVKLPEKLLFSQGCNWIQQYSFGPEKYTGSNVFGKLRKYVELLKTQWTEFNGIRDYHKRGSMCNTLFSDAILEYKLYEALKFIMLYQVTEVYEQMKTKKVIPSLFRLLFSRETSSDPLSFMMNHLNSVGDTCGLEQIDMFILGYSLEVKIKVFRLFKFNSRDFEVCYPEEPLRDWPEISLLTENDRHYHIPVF
# Outline: as §1
# OTUB1 = OTUB1 (UniProt Q96FW1)
# Outline: as §1
# OTUD4 = molecular target: T4, OTUD4 (UniProt Q01804)
# T4 sequence (whole entry): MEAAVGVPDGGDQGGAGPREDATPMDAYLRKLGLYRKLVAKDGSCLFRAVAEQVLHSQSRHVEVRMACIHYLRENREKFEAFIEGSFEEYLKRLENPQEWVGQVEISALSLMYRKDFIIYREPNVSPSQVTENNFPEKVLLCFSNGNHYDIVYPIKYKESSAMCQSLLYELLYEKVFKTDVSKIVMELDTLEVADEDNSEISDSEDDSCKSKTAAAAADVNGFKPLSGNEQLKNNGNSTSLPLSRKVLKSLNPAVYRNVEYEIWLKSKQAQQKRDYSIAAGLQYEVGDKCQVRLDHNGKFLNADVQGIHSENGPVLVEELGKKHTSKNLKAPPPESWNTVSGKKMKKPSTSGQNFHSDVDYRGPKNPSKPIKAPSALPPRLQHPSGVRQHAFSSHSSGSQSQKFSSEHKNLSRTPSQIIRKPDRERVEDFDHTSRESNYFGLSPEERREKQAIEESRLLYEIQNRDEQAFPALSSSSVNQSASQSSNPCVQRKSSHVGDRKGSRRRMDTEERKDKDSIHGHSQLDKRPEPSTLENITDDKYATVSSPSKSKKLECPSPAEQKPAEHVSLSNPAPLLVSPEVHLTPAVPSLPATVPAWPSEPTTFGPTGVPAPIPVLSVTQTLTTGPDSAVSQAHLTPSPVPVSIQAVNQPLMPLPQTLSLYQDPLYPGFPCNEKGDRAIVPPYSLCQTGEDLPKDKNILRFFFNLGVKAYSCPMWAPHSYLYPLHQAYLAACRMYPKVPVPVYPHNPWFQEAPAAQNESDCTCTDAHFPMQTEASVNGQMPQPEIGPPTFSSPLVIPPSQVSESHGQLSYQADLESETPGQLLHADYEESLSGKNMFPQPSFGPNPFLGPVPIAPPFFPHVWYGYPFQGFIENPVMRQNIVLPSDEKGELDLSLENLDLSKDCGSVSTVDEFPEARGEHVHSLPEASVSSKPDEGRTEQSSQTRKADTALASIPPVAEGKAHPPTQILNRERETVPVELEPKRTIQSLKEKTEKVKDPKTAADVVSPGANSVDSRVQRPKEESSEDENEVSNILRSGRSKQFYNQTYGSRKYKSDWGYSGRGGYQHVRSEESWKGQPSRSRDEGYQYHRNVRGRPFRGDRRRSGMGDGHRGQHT
# Outline: as §1
# OTUD5 = molecular target: T5, OTUD5 (UniProt Q96G74)
# T5 sequence (whole entry): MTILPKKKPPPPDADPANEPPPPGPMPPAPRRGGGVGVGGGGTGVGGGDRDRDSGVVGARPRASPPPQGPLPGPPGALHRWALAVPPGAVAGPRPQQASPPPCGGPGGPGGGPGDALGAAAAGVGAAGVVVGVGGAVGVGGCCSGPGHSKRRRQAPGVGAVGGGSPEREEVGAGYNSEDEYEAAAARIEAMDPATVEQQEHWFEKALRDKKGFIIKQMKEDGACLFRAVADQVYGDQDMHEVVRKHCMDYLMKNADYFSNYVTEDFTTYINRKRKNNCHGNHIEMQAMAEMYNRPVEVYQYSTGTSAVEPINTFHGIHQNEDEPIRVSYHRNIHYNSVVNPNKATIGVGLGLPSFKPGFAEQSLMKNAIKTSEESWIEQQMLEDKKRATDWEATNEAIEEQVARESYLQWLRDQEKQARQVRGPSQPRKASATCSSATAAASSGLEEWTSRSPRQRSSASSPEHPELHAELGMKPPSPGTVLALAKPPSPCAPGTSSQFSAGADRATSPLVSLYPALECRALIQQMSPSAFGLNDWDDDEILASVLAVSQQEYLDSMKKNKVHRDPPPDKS
# Outline: as §1
# EIF3H, sequence (O15372 whole entry): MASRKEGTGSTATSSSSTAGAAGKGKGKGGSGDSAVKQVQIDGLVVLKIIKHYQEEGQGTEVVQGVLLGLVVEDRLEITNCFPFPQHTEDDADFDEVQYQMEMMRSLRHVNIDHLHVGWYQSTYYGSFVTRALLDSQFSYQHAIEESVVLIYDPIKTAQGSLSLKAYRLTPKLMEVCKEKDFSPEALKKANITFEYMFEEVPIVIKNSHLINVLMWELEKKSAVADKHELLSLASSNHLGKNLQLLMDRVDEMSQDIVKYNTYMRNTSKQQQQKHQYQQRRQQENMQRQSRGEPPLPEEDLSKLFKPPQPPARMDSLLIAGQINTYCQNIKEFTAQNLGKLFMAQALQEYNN
# OTUB1, sequence (Q96FW1 whole entry): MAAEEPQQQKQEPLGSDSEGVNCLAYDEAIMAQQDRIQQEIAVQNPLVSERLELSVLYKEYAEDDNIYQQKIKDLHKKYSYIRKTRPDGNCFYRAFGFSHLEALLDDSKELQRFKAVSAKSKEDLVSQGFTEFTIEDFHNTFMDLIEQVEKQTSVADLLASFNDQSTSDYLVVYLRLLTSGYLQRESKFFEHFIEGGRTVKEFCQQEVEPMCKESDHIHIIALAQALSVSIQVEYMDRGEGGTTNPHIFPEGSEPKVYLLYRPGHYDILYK
# EIF3F, sequence (O00303 whole entry): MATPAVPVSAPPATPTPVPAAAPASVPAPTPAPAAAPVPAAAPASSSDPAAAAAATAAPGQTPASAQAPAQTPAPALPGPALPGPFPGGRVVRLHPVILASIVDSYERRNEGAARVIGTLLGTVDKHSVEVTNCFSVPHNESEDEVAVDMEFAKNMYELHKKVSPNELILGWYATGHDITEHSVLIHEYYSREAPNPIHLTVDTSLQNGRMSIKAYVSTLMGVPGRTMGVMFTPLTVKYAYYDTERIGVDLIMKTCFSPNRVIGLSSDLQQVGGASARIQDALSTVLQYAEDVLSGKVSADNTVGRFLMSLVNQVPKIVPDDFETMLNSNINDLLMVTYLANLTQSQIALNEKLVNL
# ATXN3, sequence (P54252 whole entry): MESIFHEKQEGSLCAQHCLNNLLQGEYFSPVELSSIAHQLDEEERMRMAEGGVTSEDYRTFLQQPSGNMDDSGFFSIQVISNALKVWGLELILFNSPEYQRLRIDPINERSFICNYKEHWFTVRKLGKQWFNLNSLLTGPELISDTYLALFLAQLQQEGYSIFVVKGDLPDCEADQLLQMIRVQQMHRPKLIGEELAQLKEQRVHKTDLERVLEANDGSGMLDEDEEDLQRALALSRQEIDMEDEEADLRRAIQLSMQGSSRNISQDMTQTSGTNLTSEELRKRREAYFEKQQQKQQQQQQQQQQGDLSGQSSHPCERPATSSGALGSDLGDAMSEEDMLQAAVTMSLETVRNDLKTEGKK
Compound,log2 ratio of Biotin-Ahx-Ub-VS probe labelling (ALG13),log2 ratio of Biotin-Ahx-Ub-VS probe labelling (ATXN3),log2 ratio of Biotin-Ahx-Ub-VS probe labelling (BAP1),log2 ratio of Biotin-Ahx-Ub-VS probe labelling (EIF3F),log2 ratio of Biotin-Ahx-Ub-VS probe labelling (EIF3H),log2 ratio of Biotin-Ahx-Ub-VS probe labelling (FAM105A),log2 ratio of Biotin-Ahx-Ub-VS probe labelling (OTUB1),log2 ratio of Biotin-Ahx-Ub-VS probe labelling (OTUD4),log2 ratio of Biotin-Ahx-Ub-VS probe labelling (OTUD5)
Cc1n[nH]c2c1CN(C(=O)CCl)CC2,0.0341,-0.888,-1.1,-0.389,0.366,0.0256,-0.0671,-0.753,-1.05 (active)
NC(=O)C1CCCN(C(=O)CCl)C1 (configuration not stated),0.0966,-0.171,-0.437,-0.000958,0.225,0.217,-0.301,0.0344,-0.159
CCC(NC(=O)CCl)c1ccc(Cl)cc1 (configuration not stated),0.101,-0.139,-2.81 (active),-0.0176,-0.0528,0.315,-0.267,-0.628,-0.123
